High-throughput results deposited in PubChem BioAssay by National Center for Advancing Translational Sciences (NCATS).
hNpr1 antagonist: human Npr1 receptor antagonism | P16066 | HEK293 hNpr1 GloSensor cGMP, ANP-stimulated luminescence | Potency, µM (titrated, usually from 46.3 µM), for the others: top-dose activity change, negative = inhibition, usual class: inhibitors | actives 1.6% (n = 76,000); calls by dose curve; note: nearly all actives have a fitted effect of over 60% in size
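Compound pre-incubated 30 min at room temperature on GloSensor-loaded HEK293 cells stably carrying hNpr1 and the pGS-40F cGMP biosensor. Stimulation uses hNppA at 0.1 nM final; luminescence is taken at baseline and 20 min post-agonist.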
FLuc inh: blocks purified firefly luciferase enzyme activity; actives 2.5% (n = 76,000); purified P. pyralis luciferase, luminescence, biochemical; Potency, µM (highest dose often 115 µM), most hits filed as inhibitors; note: nearly all actives have a fitted effect of over 65% in size
Target sequence (P08659 whole entry, looked up): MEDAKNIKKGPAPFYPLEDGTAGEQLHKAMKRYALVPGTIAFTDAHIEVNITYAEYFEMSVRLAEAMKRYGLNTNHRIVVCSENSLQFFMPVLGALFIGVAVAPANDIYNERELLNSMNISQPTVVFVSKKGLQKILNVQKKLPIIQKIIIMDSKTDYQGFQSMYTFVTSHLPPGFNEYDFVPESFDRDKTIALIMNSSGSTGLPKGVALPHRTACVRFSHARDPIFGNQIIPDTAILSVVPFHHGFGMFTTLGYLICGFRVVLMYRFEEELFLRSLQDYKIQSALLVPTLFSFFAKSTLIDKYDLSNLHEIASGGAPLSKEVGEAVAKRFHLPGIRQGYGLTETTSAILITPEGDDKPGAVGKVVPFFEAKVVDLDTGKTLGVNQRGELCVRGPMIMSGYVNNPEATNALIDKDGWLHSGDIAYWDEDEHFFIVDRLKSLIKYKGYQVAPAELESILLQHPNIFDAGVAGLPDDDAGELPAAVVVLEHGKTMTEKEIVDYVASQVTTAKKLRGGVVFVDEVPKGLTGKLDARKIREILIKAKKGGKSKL
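Biochemical qHTS: compound (6-point titration) added to 10uM D-luciferin plus 10uM ATP in Tris acetate pH 7.5 buffer with Mg, Tween-20 and BSA, then purified enzyme at 10nM; light output imaged.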
HEK cytotox: HEK 293 cell cytotoxicity. HEK 293 viability, ATP luminescence (CellTiter-Glo), 48-72 h. actives 6.6% (n = 94,000). Potency, µM (series often up to 115 µM), without a hit: at the highest dose activity change, negative = cytotoxicity, usual class: inhibitors. AID 1345083; note: nearly all actives have a fitted effect of over 60% in size
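Cells seeded first (HEK 293, 250 cells/well), then compound added by pintool. Incubation ran 48 or 72 hr at 37 degree Celsius. CellTiter-Glo was added and luminescence imaged after 10 min at room temperature.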
NIH3T3 tox: cytotoxic compounds in NIH 3T3 cells. NIH 3T3 viability, CellTiter-Glo ATP luminescence, 48-72 h. Potency, µM (top dose mostly 96.7 µM), for inactives: at the top dose activity change, negative = cytotoxicity, most hits filed as inhibitors. actives 4.3% (n = 94,000). AID 1345082; note: nearly all actives have a fitted effect of over 55% in size
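Cells were seeded at 400 per well, treated with pin-transferred compound, and kept 48 or 72 hr at 37 °C before CellTiter-Glo addition and luminescence imaging of cellular ATP.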
GPT2 inhibitor: blocks human glutamate pyruvate transaminase 2. actives 0.25% (n = 100,000). Recombinant GPT2, coupled pyruvate oxidase/HRP Amplex Red fluorescence. Potency, µM (top dose mostly 57.7 µM), inactives show at the top dose activity change, negative = inhibition, actives largely listed as inhibitors. Q8TD30. AID 1671188; note: nearly all actives have a fitted effect of over 60% in size
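Recombinant GPT2 (10ng/uL) with 250uM a-KG and 2mM L-alanine, 30 min at room temperature, in HEPES pH 7.5 buffer. Pyruvate detected by pyruvate oxidase/HRP/Amplex Red fluorescence after 30 min in the dark; AOA (50uM) as positive control.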
Active calls of the source: *; i = inactive; ? = inconclusive; . = not tested or not shown; ! = a repeat was not active; [ ] = remark or other dose. Only some compounds are listed: those with a hit (about 10% of all), similar ones and a draw of the others. Unless noted, calls come from the whole dose curve; as a rule, active = well fitted curve in the direction sought with a large enough effect; inconclusive = small, poorly fitted or top-dose-only effect, or another doubt; inactive = no such curve, though single readings can be large; an effect the other way counts as inactive or inconclusive. % is set by controls: 0 for no effect and ±100 for the full control effect; potency is the fitted concentration of half-maximal effect.

SMILES	hNpr1 antagonist	FLuc inh	HEK cytotox	NIH3T3 tox	GPT2 inhibitor
Cn1ccc(NC(=O)C2(C)CCc3cnc(NCc4ccccc4)nc32)n1 (centres undefined)	-5%[70.6 µM]	i	?	20µM*	4%[88.5 µM]
COC1CCC(C(=O)N2CC(COc3ccccc3)C3(C2)CN(c2ccccc2)C3)CC1 (centres undefined)	-9%[70.6 µM]	i	89µM*	89µM*	-31%[88.5 µM]
COc1cccc(NC(=O)c2cc(-c3ccccc3C(F)(F)F)nc3c2cnn3C)c1	.	.	22µM*	?	.
COCCN1Cc2ccc(NCC(C)C)nc2C(C)(C(=O)Nc2cccc(F)c2)C1 (centres undefined)	-12%[70.6 µM]	i	45µM*	25µM*	3%[88.5 µM]
Cc1nn(-c2ccccc2)c2c1C(C1CC1)N(C1CN(C(=O)C3CCCC3)C1)C2=O (centres undefined)	.	.	45µM*	35µM*	.
CC1(C)[C@H]2CC[C@@H](CNC(=O)Cc3cccc(Cl)c3)[C@@H]1C2	8%[70.6 µM]	i	100µM*	?	i
COCCN1C(=O)c2cccn2CC1CNC(=O)c1ccc(F)cc1 (centres undefined)	0%	i	-1%	2%	i
COC(=O)[C@@H]1Cc2c([nH]c3ccccc23)[C@H]2C[C@@H](NCCCn3ccnc3)C[C@@H](c3ccc(Cl)c(F)c3)N21	0%	i	28µM*	25µM*	1%
O=C(O)CCn1ncc2cc(OCC3CCN(C(=O)OC4CCCC4)CC3)ccc21	1%[70.6 µM]	?	?	25µM*	-2%[88.5 µM]
COc1ccc(NC(=O)C2CCN(C(=O)c3ncn4c3COC(c3ccc(F)cc3)C4)CC2)cc1F (centres undefined)	-2%	?	-8%	0%	i
Cn1cc(CNc2ccc(-c3nc(CCCc4ccccc4)no3)cn2)cn1	?	40µM*	?	?	1%[11.5 µM]
Cc1nn(-c2ccc(F)cc2)c(Oc2ccccc2)c1CCC(=O)N1CCOCC1	-16%	i	?	?	-3%
Fc1ccccc1-c1cc2c(cn1)CN(Cc1cccnc1)CCN2	-9%[70.6 µM]	32µM*	?	-22%[138 µM]	4%[88.5 µM]
COC(=O)[C@@H]1Cc2nc[nH]c2CN1C(C)C	2%[70.6 µM]	i	?	71µM*	3%[88.5 µM]
N#CC1CCN(C(=O)C2CCN(Cc3ccccc3-c3ccccc3F)CC2)CC1	.	.	?	?	i
Cc1ccc(NC(=O)c2cc(-c3ccc[nH]3)n[nH]2)cc1C	3%	7.9µM*	2%	1%	i
O=C(c1ccccc1F)N1CCC(C(=O)N2CCC(N3CCOC3=O)CC2)CC1	.	.	-6%	-15%	i
CC(C)C[C@H](CO)NC(=O)C[C@@H]1c2nc(NC(=O)C(C)(C)C)sc2C[C@@H]2[C@](C)(CO)[C@H](O)CC[C@]21C	-1%	i	-25%	-19%	-7%
COc1ccc(F)cc1-c1cccc(C(=O)NCCNC(=O)c2ccc(Cl)cc2)c1	.	.	45µM*	?	2%
O=C(C1CC1)N1CCC(Cc2noc(-c3ccccc3)n2)C1 (centres undefined)	-5%	i	-30%	?	-5%
CN(C)C(=O)N1CCN(c2ccc3nnc(C4CC4)n3n2)CC1	.	.	i	-10%[138 µM]	.
NC(=O)[C@@H]1CN(Cc2ccccn2)C[C@H]1COc1ccccc1	4%	i	-16%	?	?
Cc1ccc(CN2CCC3(CC2)CNc2ccccc2[S+](=O)([O-])N3)cc1	6%	i	?	?	-10%
O=C(NC1CCN(c2nccc(Nc3ccccc3F)n2)CC1)c1ccc(F)cc1	.	.	?	35µM*	i
O=C1NC2(CCN(Cc3ccc(F)cc3)CC2)COc2ccccc21	8%[70.6 µM]	i	63µM*	-22%[138 µM]	-7%[88.5 µM]
SMILES	hNpr1 antagonist	FLuc inh	HEK cytotox	NIH3T3 tox	GPT2 inhibitor
O=C(NCC1CCCCC1)c1nc2sccn2c1-c1cccnc1	.	.	-30%	?	i
Cc1cccc(C(=O)N2CCCCCCNC(=O)[C@@H]3C[C@@H](C(=O)N4CCc5ccccc5C4)C[C@@H]32)c1	-6%	i	?	?	i
O=C(Nc1ccc2[nH]ccc2c1)C1=NO[C@@H]2CN(Cc3ccc(F)cc3)C[C@H]12	5%[70.6 µM]	i	?	-25%[138 µM]	-15%[88.5 µM]
c1nc(-c2cc(NC3CCNCC3)nc3[nH]ccc23)c2sccc2n1	-13%	i	?	?	i
Cc1sc2ccn(CC(C)C)c(=O)c2c1C(=O)N1CCCCC1	-3%	i	28µM*	5%	i
COc1ccccc1Cn1c(=O)c(C(=O)N2CCN(C(=O)Nc3ccc(Cl)cc3)CC2)nc2cccnc21	.	.	?	?	1%
Cc1ccc(C)c(-c2ccc(C(=O)NCCCn3ccnc3C(C)C)cn2)c1	?	i	?	?	0%
O=C1NC(=NC2CCCCC2)C2(CCN(Cc3cccnc3)C2)N1c1cccnc1 (centres undefined)	.	.	i	40µM*	i
O=C(Nc1ccc(F)cc1)c1ccc2oc(-c3cccnc3)nc2c1	.	.	-20%	-16%	1%
Cc1ccc(C(=O)NC2CCCN(CCn3nc4n(c3=O)CCCC4)C2)cc1 (centres undefined)	.	.	-11%	-16%	.
Cc1ccc(NC(=O)C2(Cc3ccccc3)CCCCC(=O)N2)cc1 (centres undefined)	-11%	i	3%	?	2%
O=C(NCC1CC1)c1csc(N2CCN(c3ccccc3F)CC2)n1	-24%	i	35µM*	13µM*	-1%
O=C(NCc1ccccc1F)c1ccc2nc(-c3cccnc3Cl)oc2c1	.	.	100µM*	?	-9%[88.5 µM]
O=C(CN1Cc2nc(Nc3ccc(C(F)(F)F)cc3)ccc2OCC1=O)N1CCCC1	-16%[70.6 µM]	i	79µM*	50µM*	4%[88.5 µM]
COC(=O)[C@@H]1Cc2c([nH]c3ccccc23)[C@H]2C[C@@H](NCCc3cnc[nH]3)C[C@@H](c3ccccc3F)N21	-14%	i	25µM*	28µM*	1%
O=C(C1CCCC1)N1CCC(C(=O)N2CCCC(c3nc4ncccc4[nH]3)C2)CC1 (centres undefined)	.	.	-28%	-19%	1%
COc1ccc(C(=O)N2CCC(c3nn(-c4ccccn4)c(=O)[nH]3)CC2)cc1	.	.	i	2%	i
COc1ccccc1-c1ccc(CN2CCC(NC(=O)Cc3ccc(F)cc3)C2)cc1 (centres undefined)	.	.	40µM*	40µM*	i
c1ccc2c(CN3CCC[C@H]3c3nc(-c4ccc(OC5CCCCC5)nc4)no3)c[nH]c2c1	-29%	i	35µM*	32µM*	-10%
O=C(NCC(F)(F)F)c1nc2sccn2c1-c1ccc(F)cc1	.	.	3%	-10%	-4%
CCCCn1c(=O)c(C(=O)NCC2CC2)nc2cccnc21	.	.	-24%[172 µM]	?	?
CN1CCC(NC[C@H]2O[C@H](Cc3cc(-c4ccc(F)cc4)on3)CC[C@@H]2O)CC1	?	i	?	89µM*	3%[88.5 µM]
Cc1ccc(NC(=O)c2ccc3oc(-c4ccncc4)nc3c2)cc1	.	.	?	-14%[138 µM]	-4%[88.5 µM]
